# Measurements as given in PubChem BioAssay AID920 (The Scripps Research Institute Molecular Screening Center, 2007).
# Screen size: about 200,000 compounds; about 700 (0.35%) were called active. What follows is part of a selection rich in actives, with near analogues and random picks from the rest. Values without a mark were called inactive.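 How the source made its calls: active means inhibition above a set limit, the mean inhibition across all tested compounds plus 3 SD (cut at about 34% in these data); inactive means the rest.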
# Assay: blockers of IFN-gamma driven STAT1 reporter – cell-based, HTS, luciferase reporter, primary screen (AID 920);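 further: 0% = IFN-gamma with DMSO and 100% = IFN-gamma with 300 µM nifuroxazide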
# Conditions: NIH 3T3 STAT1-luciferase reporter, luminescence, at 5.5 µM, hits give high values
row,Compound,inhibition
1,CN(C)/C=C(\C=[N+](C)C)c1[nH]ncc1[N+](=O)[O-],-9.13%
2,COc1ccc(CCn2c(O)c(C=NCCCn3ccnc3)c(=O)[nH]c2=O)cc1OC,-4.43%
3,Cc1nc2ccc(N3CCN(C)CC3)cc2nc1C,-26.2%
4,COc1cccc(-c2nc3ccc(N4CCN(C)CC4)cc3[nH]2)c1,63.1% (active)
5,CN1CCN(c2cc(N3CCNCC3)ccc2[N+](=O)[O-])CC1,12.4%
